Results taken from PubChem BioAssay AID624167 (Sanford-Burnham Center for Chemical Genomics, 2012).

test: Peg3 promoter luciferase inhibitors, potency, dose response, cell-based, HeLa, CREF/GAPDH counter-screen panel (AID 624167); details: CREF/GAPDH counter-screens; run 1, dose range 1, at 100 µM (top of the series)

**Q.** For `CC(=O)OC1CC[C@]2(C#N)[C@H]3CC[C@]4(C)[C@H](C5C=CC(=O)O5)CCC4(O)C3CCC2(O)C1` (stereo partly drawn), which inhibition is on record?
**A.** 77.9%

**Q.** Which inhibition does the source give for `CCC(c1nnnn1-c1ccc2c(c1)OCCO2)N1CCC(n2c(=O)[nH]c3ccccc32)CC1` (stereo not drawn) here?
**A.** 92.4%

**Q.** Which inhibition does the source give for `COC(COC(N)=O)C1=C(N2CC2)C(=O)C(C)=C(N2CC2)C1=O` (stereo not drawn) here?
**A.** 84.3%

**Q.** With `CC1=CC2/C=C(\C)CCC(O)C(O)/C=C/C(=O)C23C(=O)NC(CC(C)C)C3C1C` (stereo not drawn) as the molecule, how does the inhibition read?
**A.** 99.8%

**Q.** With `CC(=O)OC1(C)CC(C)C(=O)C(C(O)CC2CC(=O)NC(=O)C2)C1` (stereo not drawn) as the molecule, how does the inhibition read?
**A.** 89.5%

**Q.** Which inhibition does the source give for `COc1cc2nc(CN3CC=C(c4ccccc4)CC3)[nH]c(=O)c2cc1OC` here?
**A.** 56.3%

**Q.** Which inhibition does the source give for `O=C(CSC1c2ccccc2-c2ccccc21)N/N=C/c1ccccc1O` here?
**A.** 60.3%

**Q.** For `C=Cc1cc(OC)c2c(c1)c(=O)oc1c2cc(OC)c2c(O)ccc(C3OC(C)C(O)C(C)(O)C3O)c21` (stereo not drawn), which inhibition is on record?
**A.** -12.4%
